Results filed as inconclusive are left out. Activity calls are given as the source filed them. Unless noted, calls come from the whole dose curve; as a rule, active = well fitted curve in the direction sought with a large enough effect in the repeat runs; inconclusive = weak or mixed curves; inactive = no such curve, though single readings can be large; an effect the other way counts as inactive or inconclusive.
Assays:
[1] = qHTS assay to identify small molecule agonists of the hypoxia (HIF-1) signaling pathway - cell viability counter screen (AID 1224844; calls by dose curve; note: nearly all actives have a fitted effect of over 50% in size)
Method in brief: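 Cytotoxicity measured by CellTiter-Glo ATP luminescence in the wells also read for beta-lactamase signal. Cells were HRE-bla ME-180 (2,000/well, 0.5% dialyzed FBS), exposed to compounds for 17 h at 37C.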

[2] = qHTS assay to identify small molecule agonists of H2AX (AID 1224845; active = well fitted activation curve with a large enough effect in the signal ratio in the repeat runs, not every such curve was filed as active; the % refers to the signal ratio)
Method in brief: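 Phospho-H2AX Ser139 measured by HTRF (ex 320 nm; em 665 and 620 nm) after 24 hr antibody incubation. Compounds, 15 concentrations, 0.76% DMSO, were applied to CHO-K1 cells for 3hr at 37C before lysis.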

[3] = qHTS assay to identify small molecule agonists of the hypoxia (HIF-1) signaling pathway (AID 1224846; active = well fitted activation curve with a large enough effect in the signal ratio in the repeat runs, not every such curve was filed as active; the % refers to the signal ratio)
Method in brief: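 Compounds added to ME-180 cells carrying hypoxia-response-element beta-lactamase reporter (0.5% dialyzed FBS, 5 h preplating), 17 h at 37C; agonist activity detected by CCF4-AM B/G FRET read-out.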

[4] = qHTS assay to identify small molecule agonists of H2AX - cell viability counter screen (AID 1224847; calls by dose curve; note: top concentration of the series differs between compounds; nearly all actives have a fitted effect of over 30% in size)
Method in brief: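 Wild-type CHO-K1 cells (10% FBS medium) were plated overnight at 37C, exposed to compounds at 15 concentrations for 3 hr at 37C (0.76% DMSO final), and viability was read as CellTiter-Glo luminescence after 30 min at room temperature.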

[5] = qHTS assay to identify small molecule antagonists of the estrogen related receptor (ERR) signaling pathway from Tox21 library (AID 1224848); note: nearly all actives have a fitted effect of over 50% in size
Method in brief: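 Luciferase luminescence (ONE-Glo, 30 min room temperature) was the read-out. Cells of the NTP-supplied ERR line, 2,000 per well, were given 6 h at 37 C before compound addition in DMSO and 18 h exposure at 37 C.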

[6] = qHTS assay to identify small molecule agonists of the estrogen related receptor (ERR) signaling pathway from Tox21 library (AID 1224849; calls by dose curve; note: nearly all actives have a fitted effect of over 15% in size); conditions: ERR reporter cell line, ONE-Glo luciferase, 18 h; at 92.4 µM (top of the series) unless noted
Method in brief: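 Luminescent agonist read-out (One-Glo, 30-minute room-temperature incubation) following 18-hour compound treatment at 37 C of the ERR cell line, which had been plated 6 hours before dosing.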

[7] = qHTS RealTime-Glo MT Cell Viability Assay in HepG2 cells - 24 hour (AID 1224867); note: nearly all actives have a fitted effect of over 50% in size
Method in brief: (§1)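 Viability was tracked continuously by NanoLuc luminescence from prosubstrate reduced by living HepG2 cells, at successive time points over 40 h of compound exposure. Cells with reagent were preincubated 5 h at 37 °C before compound addition.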

[8] = qHTS RealTime-Glo MT Cell Viability Assay in HEK293 cells - 32 hour (AID 1224868); note: top concentration of the series differs between compounds; nearly all actives have a fitted effect of over 50% in size
Method in brief: (§2)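 Viability tracked continuously by luminescence as live cells reduce a prosubstrate for NanoLuc; HEK293 cells preincubated 5 h, compound-treated at 37 C, and read at 0, 8, 16, 24, 32 and 40 h.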

[9] = A CellTox Green Cytotoxicity Assay to monitor cytotoxicity in HEK293 cells - 0 hour (AID 1224869); note: nearly all actives have a fitted effect of over 50% in size
Method in brief: (§3)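 Fluorescence from a DNA-binding dye excluded by viable cells was measured repeatedly in the same HEK293 wells (600 cells/well) during continuous compound exposure at 37 C. Each assay gives one read point: 0, 8, 16, 24, 32 or 40 h.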

[10] = qHTS RealTime-Glo MT Cell Viability Assay in HepG2 cells - 40 hour (AID 1224870); note: nearly all actives have a fitted effect of over 50% in size
Method in brief: (§4)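 Real-time viability: cells seeded at 600 per well together with NanoLuc and cell-permeant prosubstrate, compounds added after 5 h incubation. Luminescence tracked at 0, 8, 16, 24, 32 and 40 h of exposure.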

[11] = A CellTox Green Cytotoxicity Assay to monitor cytotoxicity in HEK293 cells - 40 hour (AID 1224871); note: nearly all actives have a fitted effect of over 45% in size
Method in brief: as §3

[12] = qHTS RealTime-Glo MT Cell Viability Assay in HEK293 cells - 16 hour (AID 1224872)
Method in brief: as §2

[13] = qHTS RealTime-Glo MT Cell Viability Assay in HepG2 cells - 8 hour (AID 1224873); note: nearly all actives have a fitted effect of over 55% in size
Method in brief: as §4

[14] = qHTS RealTime-Glo MT Cell Viability Assay in HEK293 cells - 40 hour (AID 1224874); conditions: RealTime-Glo luminescence; max response: stronger effect = lower value; note: nearly all actives have a fitted effect of over 50% in size
Method in brief: (§5)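 Luminescence, which tracks viable cell number through reduction of the prosubstrate to a NanoLuc substrate, was read over continuous 37 C culture. Cells (600/well) were premixed with reagent and rested 5 h before 23 nL of compound in DMSO was pinned.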

[15] = A CellTox Green Cytotoxicity Assay to monitor cytotoxicity in HEK293 cells - 24 hour (AID 1224875); note: nearly all actives have a fitted effect of over 45% in size
Method in brief: as §3

[16] = A CellTox Green Cytotoxicity Assay to monitor cytotoxicity in HepG2 cells - 16 hour (AID 1224876); note: nearly all actives have a fitted effect of over 45% in size
Method in brief: (§6)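 Real-time cytotoxicity: fluorescence of a cell-impermeant cyanine dye binding DNA of dead HepG2 cells, measured repeatedly (0–40 h) during compound exposure at 37 C. Cells seeded 600/well with reagent, dosed after 5 h.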

[17] = qHTS RealTime-Glo MT Cell Viability Assay in HepG2 cells - 32 hour (AID 1224877); note: nearly all actives have a fitted effect of over 55% in size
Method in brief: as §1

[18] = A CellTox Green Cytotoxicity Assay to monitor cytotoxicity in HepG2 cells - 24 hour (AID 1224878); note: nearly all actives have a fitted effect of over 45% in size
Method in brief: as §6

[19] = A CellTox Green Cytotoxicity Assay to monitor cytotoxicity in HepG2 cells - 40 hour (AID 1224879); note: nearly all actives have a fitted effect of over 40% in size
Method in brief: as §6

[20] = qHTS RealTime-Glo MT Cell Viability Assay in HEK293 cells - 0 hour (AID 1224880)
Method in brief: as §5
% is set by controls: 0 for no effect and ±100 for the full control effect.

CCCCCCCCCC#N
inactive: Potency [1] | Potency [2] | outcome [3] | Potency [4] | Potency [5] | activity change, positive = activation [6] -15.2% | Potency [7] | Potency [8] | Potency [9] | Potency [10] | Potency [11] | Potency [12] | outcome [13] | max response [14] 0.388% | Potency [15] | Potency [16] | Potency [17] | Potency [18] | Potency [19] | outcome [20]

O=C(Cl)c1cccc([N+](=O)[O-])c1
inactive: Potency [1] | Potency [2] | outcome [3] | Potency [4] | Potency [5] | activity change, positive = activation [6] 0.643% | Potency [8] | Potency [9] | Potency [10] | Potency [11] | Potency [12] | outcome [13] | max response [14] 3.57% | Potency [15] | Potency [16] | Potency [17] | Potency [18] | Potency [19] | outcome [20]

CC(C)OC(C)C
inactive: Potency [1] | Potency [2] | outcome [3] | Potency [4] | Potency [5] | activity change, positive = activation [6] -8.47% | Potency [8] | Potency [9] | Potency [10] | Potency [11] | Potency [12] | outcome [13] | max response [14] 20.1% | Potency [15] | Potency [17] | Potency [18] | Potency [19] | outcome [20]

O=[N+]([O-])c1nccn1CO[C@@H](CO)[C@H](O)CO
inactive: Potency [1] | Potency [2] | outcome [3] | Potency [4] | Potency [5] | activity change, positive = activation [6] 7.4% [at 42.5 µM] | Potency [8] | Potency [9] | Potency [10] | Potency [11] | Potency [12] | outcome [13] | max response [14] -3.33% | Potency [15] | Potency [16] | Potency [17] | Potency [18] | Potency [19] | outcome [20]

CCN1CC(CCN2CCOCC2)C(c2ccccc2)(c2ccccc2)C1=O (stereo not given)
inactive: Potency [1] | Potency [2] | outcome [3] | Potency [4] | Potency [5] | activity change, positive = activation [6] -6.21% [at 42.5 µM] | Potency [7] | Potency [8] | Potency [9] | Potency [10] | Potency [11] | Potency [12] | outcome [13] | max response [14] 20.2% | Potency [15] | Potency [16] | Potency [17] | Potency [18] | Potency [19] | outcome [20]

COc1nc(C)nc(NC(=O)NS(=O)(=O)c2ccccc2OCCCl)n1
inactive: Potency [1] | Potency [2] | outcome [3] | Potency [4] | Potency [5] | activity change, positive = activation [6] -0.581% | Potency [7] | Potency [8] | Potency [10] | Potency [11] | Potency [12] | outcome [13] | max response [14] 6.36% | Potency [15] | Potency [16] | Potency [17] | Potency [18] | Potency [19] | outcome [20]
